± gives the standard deviation of the averaged measurements. Of roughly 6,500 targets only a part is listed; those with the largest changes were picked by preference.
Compound: Nc1ncnc2c1ncn2[C@@H]1O[C@H](COP(=O)(O)OP(=O)(O)OP(=O)(O)O)[C@@H](O)[C@H]1O [adenosine triphosphate]
Experiment: NP40-soluble protein abundance relative to vehicle (solubility fold change) (ratio); higher = more soluble protein in presence of ATP
Summary of the method: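 Crude Jurkat lysate, prepared by Dounce homogenisation, was exposed to eight concentrations from 0.1 to 10 mM for 10 min at room temperature and then 3 min at 37 °C. Solubilisation used 0.8% NP40 with benzonase for 60 min at 4 °C, followed by ultracentrifugation and TMT labelling of the supernatant for LC-MS/MS. After vsn normalisation of intensities, each value is the fold change against the detergent-processed vehicle within each replicate, across three independent experiments.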

UniProt Q76I76, sequence (Q76I76 whole entry, one chain of several): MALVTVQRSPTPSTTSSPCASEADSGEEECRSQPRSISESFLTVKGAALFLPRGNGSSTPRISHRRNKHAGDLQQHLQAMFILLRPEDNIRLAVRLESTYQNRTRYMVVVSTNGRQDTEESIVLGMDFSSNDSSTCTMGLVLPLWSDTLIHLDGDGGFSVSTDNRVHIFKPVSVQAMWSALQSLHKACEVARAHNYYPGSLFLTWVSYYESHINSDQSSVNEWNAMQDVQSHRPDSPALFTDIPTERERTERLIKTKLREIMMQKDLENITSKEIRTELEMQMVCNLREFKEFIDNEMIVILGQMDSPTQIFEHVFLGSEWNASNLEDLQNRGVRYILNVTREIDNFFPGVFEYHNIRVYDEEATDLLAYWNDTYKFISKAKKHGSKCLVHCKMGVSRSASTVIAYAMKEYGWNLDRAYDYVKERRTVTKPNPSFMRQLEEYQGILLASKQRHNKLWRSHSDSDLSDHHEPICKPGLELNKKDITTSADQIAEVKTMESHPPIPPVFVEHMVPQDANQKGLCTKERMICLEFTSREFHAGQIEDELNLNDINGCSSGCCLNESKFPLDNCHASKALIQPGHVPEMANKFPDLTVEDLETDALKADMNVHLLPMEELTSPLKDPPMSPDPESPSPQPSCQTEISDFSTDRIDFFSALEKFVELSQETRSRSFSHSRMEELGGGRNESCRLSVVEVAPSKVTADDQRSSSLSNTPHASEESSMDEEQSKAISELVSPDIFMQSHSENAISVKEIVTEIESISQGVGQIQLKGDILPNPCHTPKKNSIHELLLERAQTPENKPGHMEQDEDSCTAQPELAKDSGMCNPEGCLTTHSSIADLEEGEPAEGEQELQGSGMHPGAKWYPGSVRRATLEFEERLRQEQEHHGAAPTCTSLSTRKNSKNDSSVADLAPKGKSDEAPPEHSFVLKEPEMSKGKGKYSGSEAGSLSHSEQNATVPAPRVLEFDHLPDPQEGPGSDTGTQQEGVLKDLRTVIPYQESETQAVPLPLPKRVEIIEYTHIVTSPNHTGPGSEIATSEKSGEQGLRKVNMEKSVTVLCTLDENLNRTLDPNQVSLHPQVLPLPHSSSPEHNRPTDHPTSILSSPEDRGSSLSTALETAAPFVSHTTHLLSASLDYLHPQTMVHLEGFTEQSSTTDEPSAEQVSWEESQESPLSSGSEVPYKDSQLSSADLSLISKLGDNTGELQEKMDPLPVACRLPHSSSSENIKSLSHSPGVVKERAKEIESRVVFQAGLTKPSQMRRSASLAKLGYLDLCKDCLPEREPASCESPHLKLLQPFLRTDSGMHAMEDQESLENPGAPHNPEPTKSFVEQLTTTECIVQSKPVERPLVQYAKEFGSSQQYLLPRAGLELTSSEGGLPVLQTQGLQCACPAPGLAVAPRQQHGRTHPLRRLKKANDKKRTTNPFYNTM
UniProt Q9BV68, sequence (Q9BV68 whole entry, one chain of several): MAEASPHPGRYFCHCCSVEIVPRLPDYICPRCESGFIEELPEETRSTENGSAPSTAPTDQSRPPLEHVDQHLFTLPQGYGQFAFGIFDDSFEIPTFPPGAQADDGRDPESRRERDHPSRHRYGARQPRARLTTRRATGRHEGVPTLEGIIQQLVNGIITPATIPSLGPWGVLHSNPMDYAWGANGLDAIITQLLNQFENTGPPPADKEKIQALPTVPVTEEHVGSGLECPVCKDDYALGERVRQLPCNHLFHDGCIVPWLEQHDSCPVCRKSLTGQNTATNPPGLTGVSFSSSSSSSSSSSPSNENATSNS
UniProt Q9BXS9, sequence (Q9BXS9 whole entry, one chain of several): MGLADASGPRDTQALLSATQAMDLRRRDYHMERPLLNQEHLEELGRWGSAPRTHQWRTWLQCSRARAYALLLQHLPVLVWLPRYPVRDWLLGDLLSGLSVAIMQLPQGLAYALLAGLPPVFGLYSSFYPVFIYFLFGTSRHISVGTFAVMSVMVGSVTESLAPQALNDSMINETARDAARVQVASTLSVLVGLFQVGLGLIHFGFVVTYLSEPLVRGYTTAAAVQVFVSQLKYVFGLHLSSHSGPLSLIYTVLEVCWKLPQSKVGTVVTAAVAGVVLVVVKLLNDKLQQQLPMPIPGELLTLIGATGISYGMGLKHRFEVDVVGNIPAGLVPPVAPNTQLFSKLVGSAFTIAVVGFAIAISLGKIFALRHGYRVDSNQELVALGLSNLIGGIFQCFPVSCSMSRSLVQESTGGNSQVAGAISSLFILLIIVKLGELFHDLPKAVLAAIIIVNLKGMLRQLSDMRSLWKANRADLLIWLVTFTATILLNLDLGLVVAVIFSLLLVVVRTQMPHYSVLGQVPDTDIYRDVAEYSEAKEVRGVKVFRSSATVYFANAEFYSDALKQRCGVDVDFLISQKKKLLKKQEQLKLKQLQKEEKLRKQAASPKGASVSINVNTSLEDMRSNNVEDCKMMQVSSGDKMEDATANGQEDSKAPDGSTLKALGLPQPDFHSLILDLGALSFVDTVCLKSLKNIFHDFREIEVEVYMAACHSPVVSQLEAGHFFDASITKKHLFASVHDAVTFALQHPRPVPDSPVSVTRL
UniProt Q8NC42, sequence (Q8NC42 whole entry, one chain of several): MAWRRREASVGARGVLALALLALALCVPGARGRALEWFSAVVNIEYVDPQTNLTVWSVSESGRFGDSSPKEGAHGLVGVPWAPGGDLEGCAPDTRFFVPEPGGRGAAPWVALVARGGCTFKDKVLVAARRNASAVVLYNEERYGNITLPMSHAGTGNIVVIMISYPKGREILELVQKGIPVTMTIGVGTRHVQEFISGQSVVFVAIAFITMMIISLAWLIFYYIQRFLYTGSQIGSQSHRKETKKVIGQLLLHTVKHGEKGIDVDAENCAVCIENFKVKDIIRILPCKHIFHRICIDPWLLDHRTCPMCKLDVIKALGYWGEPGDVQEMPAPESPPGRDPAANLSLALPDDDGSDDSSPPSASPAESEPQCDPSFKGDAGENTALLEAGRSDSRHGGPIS
UniProt P49821, sequence (P49821 whole entry, one chain of several): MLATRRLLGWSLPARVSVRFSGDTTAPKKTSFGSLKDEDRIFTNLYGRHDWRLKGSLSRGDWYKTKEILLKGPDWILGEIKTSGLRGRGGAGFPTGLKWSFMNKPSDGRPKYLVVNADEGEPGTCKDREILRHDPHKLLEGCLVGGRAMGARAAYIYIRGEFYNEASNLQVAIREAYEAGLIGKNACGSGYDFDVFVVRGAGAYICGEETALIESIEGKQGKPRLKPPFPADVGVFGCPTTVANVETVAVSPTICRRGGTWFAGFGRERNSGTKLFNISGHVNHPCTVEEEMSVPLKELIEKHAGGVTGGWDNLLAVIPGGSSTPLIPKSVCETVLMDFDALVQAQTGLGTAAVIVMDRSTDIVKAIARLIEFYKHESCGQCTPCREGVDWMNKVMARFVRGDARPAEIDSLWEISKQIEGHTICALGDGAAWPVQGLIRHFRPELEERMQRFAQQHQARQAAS
UniProt Q14160, sequence (Q14160 whole entry, looked up, one chain of several): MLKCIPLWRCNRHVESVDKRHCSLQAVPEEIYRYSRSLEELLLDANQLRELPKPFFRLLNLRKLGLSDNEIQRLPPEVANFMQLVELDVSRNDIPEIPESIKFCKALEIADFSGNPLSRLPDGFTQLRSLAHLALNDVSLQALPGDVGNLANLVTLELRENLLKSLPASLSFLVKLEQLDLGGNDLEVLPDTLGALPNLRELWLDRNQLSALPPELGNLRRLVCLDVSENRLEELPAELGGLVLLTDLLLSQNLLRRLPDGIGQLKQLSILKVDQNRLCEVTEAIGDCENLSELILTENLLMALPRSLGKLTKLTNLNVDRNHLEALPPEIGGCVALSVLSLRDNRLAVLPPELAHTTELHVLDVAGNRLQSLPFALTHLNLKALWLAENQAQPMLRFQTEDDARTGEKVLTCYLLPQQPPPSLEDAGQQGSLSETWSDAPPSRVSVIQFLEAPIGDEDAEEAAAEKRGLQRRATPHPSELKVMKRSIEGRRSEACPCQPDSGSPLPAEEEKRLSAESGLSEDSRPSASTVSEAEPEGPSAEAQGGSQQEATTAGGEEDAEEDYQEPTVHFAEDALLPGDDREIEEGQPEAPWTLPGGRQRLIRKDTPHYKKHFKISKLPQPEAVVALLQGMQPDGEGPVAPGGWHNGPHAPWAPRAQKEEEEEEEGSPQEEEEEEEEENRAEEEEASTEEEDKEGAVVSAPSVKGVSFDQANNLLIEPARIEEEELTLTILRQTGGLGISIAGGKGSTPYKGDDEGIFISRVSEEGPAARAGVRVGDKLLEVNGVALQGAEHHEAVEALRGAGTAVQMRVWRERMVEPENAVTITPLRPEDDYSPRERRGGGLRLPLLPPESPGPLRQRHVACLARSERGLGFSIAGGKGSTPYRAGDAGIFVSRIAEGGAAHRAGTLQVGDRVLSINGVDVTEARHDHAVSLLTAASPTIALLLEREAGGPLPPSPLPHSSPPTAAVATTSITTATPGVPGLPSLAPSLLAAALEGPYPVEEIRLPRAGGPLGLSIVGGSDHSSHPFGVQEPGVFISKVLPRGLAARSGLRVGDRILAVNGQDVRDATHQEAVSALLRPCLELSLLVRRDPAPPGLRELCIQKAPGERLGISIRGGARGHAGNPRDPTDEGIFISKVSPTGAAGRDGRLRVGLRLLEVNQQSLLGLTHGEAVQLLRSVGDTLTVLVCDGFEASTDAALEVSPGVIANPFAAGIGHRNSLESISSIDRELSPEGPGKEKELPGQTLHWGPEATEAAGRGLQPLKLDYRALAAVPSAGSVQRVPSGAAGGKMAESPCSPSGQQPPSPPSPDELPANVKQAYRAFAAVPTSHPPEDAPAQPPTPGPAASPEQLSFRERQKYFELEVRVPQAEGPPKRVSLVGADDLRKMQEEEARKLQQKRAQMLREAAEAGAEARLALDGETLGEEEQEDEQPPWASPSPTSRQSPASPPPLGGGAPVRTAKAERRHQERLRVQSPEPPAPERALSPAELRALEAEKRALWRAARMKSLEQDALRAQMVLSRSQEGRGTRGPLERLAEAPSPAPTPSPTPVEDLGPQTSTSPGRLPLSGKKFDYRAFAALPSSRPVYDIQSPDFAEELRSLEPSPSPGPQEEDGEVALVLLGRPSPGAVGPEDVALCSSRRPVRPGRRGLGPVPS

Target	NP40-soluble protein abundance (concentration: 1mM)	NP40-soluble protein abundance (concentration: 2mM)	NP40-soluble protein abundance (concentration: 4mM)	NP40-soluble protein abundance (concentration: 6mM)	NP40-soluble protein abundance (concentration: 8mM)	NP40-soluble protein abundance (concentration: 10mM)
C9JKQ2|O43676 (UniProt O43676)	0.921 ± 0.053	0.903 ± 0.08	0.867 ± 0.032	0.908 ± 0.048	0.862 ± 0.04	0.868 ± 0.042
F5H527|Q76I76 (UniProt Q76I76)	0.984 ± 0.012	1 ± 0.016	0.993 ± 0.03	0.997 ± 0.013	0.978 ± 0.037	0.995 ± 0.062
J9JID7|Q03252 (UniProt Q03252)	1 ± 0.066	0.943 ± 0.063	1.01 ± 0.065	1.06 ± 0.037	1.03 ± 0.047	1.09 ± 0.059
J3KQ34|Q9H9Q2 (UniProt Q9H9Q2)	0.89 ± 0.097	0.87 ± 0.04	0.855 ± 0.072	0.873 ± 0.093	0.878 ± 0.032	0.77 ± 0.1
A0A0J9YW36|Q9NZ72|Q9NZ72-2 (UniProt Q9NZ72)	1.03 ± 0.25	1.21 ± 0.52	0.979 ± 0.12	1.18 ± 0.36	0.945 ± 0.1	0.863 ± 0.05
A0A0G2JPP5|Q14160|Q14160-3|A0A0G2JNZ2 (UniProt Q14160)	0.973 ± 0.016	0.96 ± 0.02	0.9694 ± 0.0075	0.98 ± 0.023	0.93 ± 0.021	0.941 ± 0.031
G8JLQ3|P78537|P78537-2 (UniProt P78537)	0.965 ± 0.12	0.88 ± 0.076	0.834 ± 0.1	0.861 ± 0.12	0.816 ± 0.032	0.702 ± 0.15
B4DT96|C9JYA1|O15504|O15504-2 (UniProt O15504)	0.985 ± 0.095	1.21 ± 0.19	1.29 ± 0.17	1.43 ± 0.42	1.42 ± 0.26	1.77 ± 0.49
G5E9V5|G5E9W7|P82650 (UniProt P82650)	1.01 ± 0.046	0.938 ± 0.079	0.892 ± 0.083	0.907 ± 0.18	0.88 ± 0.11	0.867 ± 0.1
E9PEB9|Q03001|Q03001-3 (UniProt Q03001)	0.92 ± 0.1	0.924 ± 0.041	0.942 ± 0.081	0.959 ± 0.15	0.899 ± 0.09	0.968 ± 0.056
F8WCD0|Q8NC42 (UniProt Q8NC42)	0.964 ± 0.023	0.992 ± 0.013	1.08 ± 0.076	1.03 ± 0.029	0.945 ± 0.021	1 ± 0.076
HAT1 (UniProt O14929)	1.01 ± 0.16	0.995 ± 0.098	0.957 ± 0.08	0.895 ± 0.15	0.97 ± 0.09	0.955 ± 0.04
G3XAC1|Q9BXS9|Q9BXS9-3|Q9BXS9-7|A0A0C4DFT5|Q9BXS9-4|Q9BXS9-5 (UniProt Q9BXS9)	0.909 ± 0.018	0.891 ± 0.037	0.918 ± 0.073	0.885 ± 0.022	0.867 ± 0.074	0.863 ± 0.071
A0A0B4J1Z1|C9JAB2|Q16629|Q16629-2|Q16629-3|Q16629-4 (UniProt Q16629)	1.7 ± 0.28	1.77 ± 0.28	1.89 ± 0.28	2.04 ± 0.31	1.98 ± 0.38	2.09 ± 0.36
B1AJY7|O75832 (UniProt O75832)	1 ± 0.082	0.973 ± 0.031	0.955 ± 0.065	0.977 ± 0.076	0.947 ± 0.056	0.863 ± 0.043
A8MT02|P14678|P14678-2|P14678-3 (UniProt P14678)	1.22 ± 0.14	1.34 ± 0.089	1.47 ± 0.05	1.7 ± 0.26	1.7 ± 0.22	1.63 ± 0.13
A0A0U1RRK1|F6XEV2|Q9BPX6|Q9BPX6-3|Q9BPX6-2 (UniProt Q9BPX6)	1.01 ± 0.073	1.01 ± 0.045	1.04 ± 0.038	1.05 ± 0.067	1.07 ± 0.066	1.08 ± 0.058
H7C5U8|Q9P0M9 (UniProt Q9P0M9)	1.12 ± 0.16	0.995 ± 0.22	0.923 ± 0.19	0.944 ± 0.29	0.902 ± 0.19	0.894 ± 0.24
A0A0B4J220 (UniProt E9PRG8)	1.02 ± 0.028	1.11 ± 0.066	1.27 ± 0.17	1.31 ± 0.091	1.42 ± 0.27	1.56 ± 0.23
UniProt O43865	0.982 ± 0.1	0.965 ± 0.063	0.963 ± 0.076	0.973 ± 0.1	0.96 ± 0.081	0.969 ± 0.043
B1AK44|Q9UI95 (UniProt Q9UI95)	0.999 ± 0.022	0.937 ± 0.037	0.978 ± 0.024	1.01 ± 0.087	1.05 ± 0.086	0.993 ± 0.059
HMGN4 (UniProt O00479)	0.97 ± 0.35	1.27 ± 0.44	1.22 ± 0.47	1.67 ± 0.86	1.63 ± 0.72	2.97 ± 2.3
XYLB (UniProt O75191)	1 ± 0.053	0.986 ± 0.062	0.984 ± 0.097	0.965 ± 0.069	0.99 ± 0.075	0.967 ± 0.053
B4DHE8|Q96DH6 (UniProt Q96DH6)	1.02 ± 0.045	1.02 ± 0.058	0.994 ± 0.065	0.993 ± 0.08	0.983 ± 0.071	0.972 ± 0.079
E9PJA7|Q9NYF8|Q9NYF8-2|Q9NYF8-3 (UniProt Q9NYF8)	1.31 ± 0.092	1.41 ± 0.056	1.54 ± 0.086	1.7 ± 0.11	1.65 ± 0.07	1.7 ± 0.06
G3V0I5|P49821|P49821-2 (UniProt P49821)	0.986 ± 0.025	0.96 ± 0.02	0.944 ± 0.033	0.94 ± 0.056	0.962 ± 0.052	0.953 ± 0.046
K7EIY6|Q9BV68-2 (UniProt Q9BV68)	1 ± 0.15	0.967 ± 0.095	0.991 ± 0.11	1 ± 0.1	0.969 ± 0.034	0.92 ± 0.11
A0A087WYN9|Q7Z478 (UniProt Q7Z478)	2.24 ± 0.062	2.31 ± 0.051	2.45 ± 0.092	2.57 ± 0.045	2.68 ± 0.07	2.74 ± 0.062
J3KP06|Q8WWI1|Q8WWI1-2|Q8WWI1-3|Q8WWI1-4 (UniProt Q8WWI1)	1.31 ± 0.026	1.41 ± 0.07	1.57 ± 0.067	1.65 ± 0.07	1.77 ± 0.057	1.96 ± 0.042
J3KTL2|Q07955 (UniProt Q07955)	1.41 ± 0.16	1.53 ± 0.14	1.7 ± 0.11	1.93 ± 0.19	1.89 ± 0.097	1.98 ± 0.093

— the supplement of paper PMC6411743
